Laboratory results taken from PubChem BioAssay (Tox21).
Results filed as inconclusive are left out. Where a call stands in place of a potency, no number is given. Unmarked numbers belong to inactive results. Active and inactive are the calls of the source. Calls come from the whole dose curve; as a rule, active = well fitted inhibition curve with a large enough effect in the repeat runs; inconclusive = weak or mixed curves; inactive = no such curve, though single readings can be large or run the other way. Non-standard residues stand in square brackets, D forms with d. Residues, ends and D or L forms follow the SMILES beside them. *: point of attachment. Sta = CC(C)C[C@H](N)[C@@H](O)CC(=O)O; Isovaleryl = CC(C)CC(=O)*

Test: qHTS assay to identify small molecule antagonists of the thyroid receptor (TR) signaling pathway (AID 743065); note: nearly all actives have a fitted effect of over 55% in size
Details: GH3.TRE-Luc, T3-stimulated luciferase inhibition, 23.5 h; series mostly up to 70.3 µM
Summary of the method: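 GH3.TRE-Luc rat pituitary cells carrying two TR response elements driving luciferase were plated for 4 h, given compound plus 1 nM T3 (final), and incubated 23.5 h at 37 C. ONE-Glo luminescence measured reporter inhibition; CellTiter-Fluor fluorescence tracked cytotoxicity.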
Potency is the fitted concentration of half-maximal effect.

Structure (SMILES)	Potency	activity, negative = inhibition
CCC(C)(C)C	inactive	–
CC(C)(O)c1ccc(C(C)(C)O)cc1	inactive	–
O=C(O)Cc1c(Cl)ccc(Cl)c1Cl	inactive	–
C[Si](C)(C)O[Si](O)(O)O	inactive	–
CC/C=C\CCCCCCCCCCOC(C)=O	inactive	–
CCO[Si](CC(C)C)(OCC)OCC	inactive	–
C=CCOC(=O)CCCCCCCC	inactive	–
COc1cc2nc(N3CCN(C(=O)C4CCCO4)CC3)nc(N)c2cc1OC (centres undefined)	inactive	–
Nc1nc(Cl)cc(Cl)n1	inactive	–
CN1CCN(C(=O)C2CCCCC2)CC1	inactive	–
CCCC(=O)CC	inactive	–
O=P(O)(O)C(O)(Cc1cccnc1)P(=O)(O)O	inactive	–
CN(C)c1cc(NC(=O)CNC(C)(C)C)c(O)c2c1C[C@H]1C[C@H]3[C@H](N(C)C)C(=O)C(C(N)=O)=C(O)[C@@]3(O)C(=O)C1=C2O	inactive	–
CCCCCCCCCCCCCCCC/C=C/C1CC(=O)OC1=O (centres undefined)	29.7 µM (active)	–
CC(O)CCCCn1c(=O)c2c(ncn2C)n(C)c1=O (centres undefined)	inactive	–
c1coc(Cn2cccc2)c1	inactive	–
Nc1cc(S(=O)(=O)O)ccc1O	inactive	–

Structure (SMILES)	Potency	activity, negative = inhibition
CC12CCCC=C1C(=O)OC2=O (centres undefined)	inactive	–
Cc1cc(N)no1	inactive	–
O=C(O)Cc1ccccc1Oc1ccc(Cl)cc1Cl	inactive	–
CC(=O)OC1CCC(C(C)(C)C)CC1 (centres undefined)	inactive	–
CN(C)CCCN(C)C	–	0.44% [at 8.44 µM]
Cc1ccc(O)c(C(=O)c2ccccc2)c1	inactive	–
CC(=O)c1c(C)cc(C(C)(C)C)cc1C	inactive	–
CCCCN(CCCC)CCCCCCN(CCCC)CCCC	inactive	–
CCOC(=O)c1ccc(N(C)C)cc1	inactive	–
Cc1ccccc1OCC(=O)O	inactive	–
C/C=C(\C)C(=O)OC/C=C(\C)CCC=C(C)C	inactive	–
CC(C)(C)C(=O)CCc1ccc(Cl)cc1	inactive	–
CCC(=O)OCCOc1ccccc1	inactive	–
CSC(=O)c1cccc2nnsc12	inactive	–
C/C=C(\C)C=O	inactive	–
CCCCCCCCCCCBr	inactive	–
CC(C)CC(=O)N[C@H](C(=O)N[C@H](C(=O)N[C@@H](CC(C)C)[C@@H](O)CC(=O)N[C@@H](C)C(=O)N[C@@H](CC(C)C)[C@@H](O)CC(=O)O)C(C)C)C(C)C (Isovaleryl-VV[Sta]A[Sta]-OH)	inactive	–
